Test results taken from PubChem BioAssay.
Activity calls are given as the source filed them. The rule behind the calls is not given here.

These molecules were tested against Pantothenate synthetase (Mycobacterium tuberculosis (strain ATCC 25618 / H37Rv)) (UniProt P9WIL5) (assay: Recombinant Mtb pantothenate synthetase (PanC) inhibitors, coupled enzyme, confirmatory (AID 375;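 note: 0% = full reaction with vehicle and 100% = no enzyme background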)). Details: coupled enzyme assay; at 10 µM, active compounds read high.
Pantothenate synthetase (Mycobacterium tuberculosis (strain ATCC 25618 / H37Rv)), sequence (P9WIL5 whole entry, looked up): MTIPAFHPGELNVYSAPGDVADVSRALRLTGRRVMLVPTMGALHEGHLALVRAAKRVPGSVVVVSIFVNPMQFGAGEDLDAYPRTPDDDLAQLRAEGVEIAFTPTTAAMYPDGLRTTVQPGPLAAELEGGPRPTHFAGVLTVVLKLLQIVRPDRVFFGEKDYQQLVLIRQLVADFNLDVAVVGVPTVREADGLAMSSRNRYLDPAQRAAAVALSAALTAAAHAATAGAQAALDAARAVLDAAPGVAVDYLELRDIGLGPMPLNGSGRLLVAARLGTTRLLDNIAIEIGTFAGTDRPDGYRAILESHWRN

Row | SMILES | inhibition
1 | COc1ccc(OC(C)C(=O)N2CCN(c3ccccn3)CC2)cc1 (centres undefined) | 7% (inactive)
2 | Cc1onc(-c2c(F)cccc2Cl)c1C(=O)Nc1nc2c(s1)CCCC2 | 0% (inactive)
3 | COc1ccc(Br)cc1S(=O)(=O)N1CCOCC1 | 0% (inactive)
4 | Cn1c2c(c(=O)n(C)c1=O)C(CC(=O)Nc1ccccc1)C(=O)N2 (centres undefined) | 7% (inactive)
5 | COc1ccc(C(C)=O)c(OC(=O)c2ccc(OC)c(OC)c2)c1 | 0% (inactive)
6 | COc1cccc(CC(NC(C)=O)C(=O)NC2CCN(c3c4c(nc5ncnn35)CCC4)CC2)c1 (centres undefined) | 5% (inactive)
7 | COc1ccc(S(=O)(=O)NCC(c2cccnc2)N2CCN(c3ccc(F)cc3)CC2)cc1C (centres undefined) | 0% (inactive)
8 | Cc1nc2ccc(S(=O)(=O)NC(C(=O)NCc3cccs3)C(C)C)cc2s1 (centres undefined) | 0% (inactive)
9 | CCNc1nc(OC)nc(Oc2ccc(=O)n(-c3ccccc3)n2)n1 | 4% (inactive)
10 | COc1ccc(-c2cc(C(=O)N3CCN(Cc4ccccc4)CC3)no2)cc1OC | 3% (inactive)
11 | COc1ccc(C2CC(c3ccc(C)cc3)Nc3ncnn32)cc1 (centres undefined) | 0% (inactive)
12 | CCOc1ccc(C2C=C(c3ccc(F)cc3)Nc3ncnn32)cc1 (centres undefined) | 9% (inactive)
13 | COc1cccc(C(=O)Nc2cc(C)c3c(=O)oc4ccccc4c3n2)c1 | 0% (inactive)
14 | Cc1ccc(Cn2c(SCC(N)=O)nc3c2c(=O)n(C)c(=O)n3C)cc1 | 0% (inactive)
15 | COc1ccc2c(c1)CCc1cc(C(=O)N3CCN(c4ccc(N5CCOCC5)nn4)CC3)sc1-2 | 2% (inactive)
16 | O=C(COC(=O)c1cnccn1)Nc1ccc2c(c1)OCO2 | 7% (inactive)
17 | O=C(NC1CCS(=O)(=O)C1)OC1CCCCC1 (centres undefined) | 0% (inactive)
18 | O=C(c1cccc(Cl)c1)N1CCN(Cc2ccncc2)CC1 | 0% (inactive)
19 | COC(=O)c1onc(C(=O)c2ccccc2)c1C(=O)OC | 0% (inactive)
20 | COc1ccc(N2C(=O)CC(NC3CC3)C2=O)cc1 (centres undefined) | 0% (inactive)

Row | SMILES | inhibition
21 | CCOC(=O)c1nnn(-c2nonc2N)c1CN1CCc2ccccc2C1 | 2% (inactive)
22 | COc1ccc2nc(N3CCC(C)CC3)c(C#N)cc2c1 | 7% (inactive)
23 | COCCn1nnnc1CN1CCC(Cc2ccccc2)CC1 | 0% (inactive)
24 | COc1ccc(OC)c(S(=O)(=O)N2CCC(C(=O)NCc3ccccc3OC)CC2)c1 | 0% (inactive)
25 | CCCCCn1c(CN2CCN(c3cccc(Cl)c3)CC2)nc2c1c(=O)n(C)c(=O)n2C | 0% (inactive)
26 | O=C(NCc1cccs1)C1CCN(S(=O)(=O)c2cccs2)CC1 | 0% (inactive)
27 | COc1ccc(C2N(C(=O)c3ccccc3)CCN2C(=O)c2ccccc2)cc1 | 0% (inactive)
28 | Cc1cc(C(=O)NCc2cccnc2)n(-c2ccccc2)n1 | 0% (inactive)
29 | CN(Cc1nc(-c2ccncc2)no1)S(=O)(=O)c1ccc(Cl)cc1 | 0% (inactive)
30 | Cn1c(=O)c2c(-c3ccccc3)n(CCCN3CCOCC3)cc2n(C)c1=O | 0% (inactive)
31 | CCOc1ccccc1-c1nc(-c2ccc(C)nc2OC)no1 | 3% (inactive)
32 | COC(=O)c1ccccc1NS(=O)(=O)c1ccc(F)cc1 | 0% (inactive)
33 | O=C(Nc1cccnc1)c1cc2c(ccc3ccccc32)o1 | 0% (inactive)
34 | Cc1cc(C(=O)OCC(=O)N2c3ccccc3CC2C)c(C)o1 (centres undefined) | 3% (inactive)
35 | Clc1c(CSc2nc3ccccc3o2)nc2sccn12 | 1% (inactive)
36 | Cc1ccc2nc(NC(=O)C3CCCN(S(=O)(=O)c4cccc5nonc45)C3)sc2c1 (centres undefined) | 1% (inactive)
37 | COc1ccc(-c2cc3nc4n(c(=O)c3s2)CCC4)cc1 | 8% (inactive)
38 | Nc1cc(C(=O)O)ccc1Nc1ccc(F)c(F)c1 | 5% (inactive)
39 | O=C1c2ccccc2C(=O)N1CC(O)Cn1nnc2ccccc21 (centres undefined) | 0% (inactive)
